In one test the test system is Molm13. The test can be described thus: cell viability relative to DMSO control (bortezomib = 0%); higher = less growth inhibition. Conditions: 10 nM; 72 h. The method, boiled down:
(§1)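 Each plate's values were converted to percentages by linear regression, taking DMSO-treated cells as 100% and positive-control-treated cells as 0%. These plates were 384-well plates of 679 approved and investigational compounds at a single 10 nM dose, onto which acute myeloid leukemia cells were dispensed at 1000 cells per well in 50 µL for 72 h, in duplicate. Cell viability came from CellTiter-Glo luminescence on an EnVision reader.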

Another test deals with Mv4-11. The test is described as above. The settings on record: 10 nM; 72 h. Put shortly:
as §1

Usually cell viability stands for a read-out of living cells in per cent, often relative to untreated cells.

“And” between values parts separate entries of the source, which are not always exact repeats. Identical values can stand only once. ± gives the standard deviation of the averaged measurements.

`O=C(O)c1cc(NCc2cc(O)ccc2O)ccc1O` [Lavendustin C]: the cell viability was 111 ± 13% with Molm13 and 104 ± 1.9% in the test with Mv4-11.
Take `COc1cc(-c2cc(-c3cccc(O)c3)cnc2N)cc(OC)c1OC`: the cell viability with Molm13 was found to be 99.8 ± 14%; in the test on Mv4-11, 106 ± 6.8%.
Turning to `O=C1NC(=O)C(c2c[nH]c3ccccc23)=C1c1c[nH]c2ccccc12` [Bisindolylmaleimide IV], the values for the cell viability in the test with Molm13 and in the test with Mv4-11 were 105 ± 5.2% and 100 ± 2.6%, respectively.
Consider `Cn1c(=O)n(-c2ccc(C(C)(C)C#N)cc2)c2c3cc(-c4cnc5ccccc5c4)ccc3ncc21` [BEZ235 (NVP-BEZ235, Dactolisib)], for which the cell viability in the test on Molm13 was determined as 113 ± 7.9%; in the test on Mv4-11, 102 ± 6.4%.
Taken in the same sequence, the figures for `COc1cccc(-c2cc(=O)c3ccccc3o2)c1N` were 105 ± 10% and 103 ± 8.4%.
As for `CC(=O)c1c(C)c2cnc(Nc3ccc(N4CCNCC4)cn3)nc2n(C2CCCC2)c1=O`, the cell viability is 89.3% and 111% in the test with Molm13; 105% and 111% in the test on Mv4-11.
Regarding `c1cc(-c2cnn3cc(-c4ccc(OCCN5CCCCC5)cc4)cnc23)ccn1`, the values for the cell viability in the test on Molm13 and with Mv4-11 were 95.5 ± 6% and 117 ± 10%, respectively.
Taken in the same sequence, the figures for `COc1cc2/c(=N/c3ccc(Br)cc3F)nc[nH]c2cc1OCC1CCN(C)CC1` [Vandetanib (ZD6474)] were 116 ± 22% and 117 ± 41%.
The corresponding values for `O=C1NC(=O)C(c2ccccc2[N+](=O)[O-])=C1Nc1ccc(O)c(Cl)c1` are 110 ± 9.4% and 120 ± 9.7%.
As for `Cc1[nH]c(/C=C2\C(=O)Nc3ccccc32)c(C)c1CCC(=O)O` [TSU-68 (SU6668, Orantinib)], the cell viability in the test with Molm13 amounted to 93.8 ± 2.3%; in the test with Mv4-11, 122 ± 14%.
For `CN1CCCN(C(=O)c2cccc(-c3ccc(/C=C4/C(=O)Nc5ccc(Cl)cc54)o3)c2)CC1`, the cell viability with Molm13 was 127 ± 13%; in the test on Mv4-11 it was 120 ± 2.9%.
In the case of `Cc1cc(C(C)Nc2ccccc2)c2nc(N3CCOCC3)cc(=O)n2c1` (centres undefined), the cell viability turned out to be 106 ± 18% in the test on Molm13 and 100 ± 3.8% in the test with Mv4-11.
